Molecules are shown by their SMILES. This is part of a sample that, as a whole, favours compounds with a hit. Of some 83,000 tested, about 20% had one in any assay.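 Single-dose data. Exposure time 48 hours. Values below 10 considered active.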 Values without a mark were called inactive. Active and inactive are the calls of the source.

Test systems include SK-MEL-2 melanoma; EKVX NSCLC; SN12C renal; UO-31 renal; TK-10 renal; ACHN renal; CAKI-1 renal; A498 renal; CCRF-CEM leukemia; MOLT-4 leukemia; RPMI-8226 leukemia; OVCAR-8 ovarian; OVCAR-5 ovarian; OVCAR-4 ovarian; SK-OV-3 ovarian; IGROV1 ovarian; OVCAR-3 ovarian; NCI/ADR-RES ovarian; HS 578T breast; SR leukemia.
Assay in all cases: NCI-60 one-dose screen, 48 h (100 = growth as untreated, 0 = no growth, -100 = all killed)
Settings in all cases: 10 µM unless noted

In the case of `CN(C)c1cnccn1`, the growth is 85.4% with SK-MEL-2 melanoma; 104% in the assay on EKVX NSCLC; 88.6% in the assay on SN12C renal; 84.2% in the assay on UO-31 renal; 145% in the assay with TK-10 renal; 87.1% in the assay with ACHN renal. For the same compound, the growth in the assay with CAKI-1 renal was 95.6%; in the assay with A498 renal it was 95.7%; in the assay with CCRF-CEM leukemia, 60.6%; in the assay on MOLT-4 leukemia it was 93.7%; in the assay with RPMI-8226 leukemia, 65.2%; in the assay with OVCAR-8 ovarian, 92.5%. In addition, the growth in the assay on OVCAR-5 ovarian was 114%; in the assay on OVCAR-4 ovarian, 82.3%; in the assay with SK-OV-3 ovarian it was 90.9%; in the assay on IGROV1 ovarian it was 91.1%; with OVCAR-3 ovarian, 104%; in the assay on NCI/ADR-RES ovarian, 88.6%.

As to `C[C@H]1[C@H]2C3=CC[C@@H]4[C@@]5(C)C/C(=C/c6ccncc6)C(=O)C(C)(C)[C@@H]5CC[C@@]4(C)[C@]3(C)CC[C@@]2(C(=O)N2CCN(C)CC2)CC[C@@H]1C`, the growth is 96.3% with SK-MEL-2 melanoma; 78.3% with EKVX NSCLC; 78.9% with SN12C renal; 62.4% in the assay with UO-31 renal; 86.1% in the assay with TK-10 renal; 91% in the assay with ACHN renal. For the same compound, the growth in the assay on CAKI-1 renal is 75.1%; in the assay with A498 renal, 93.9%; with CCRF-CEM leukemia, 64.7%; with MOLT-4 leukemia, 52.1%; in the assay with RPMI-8226 leukemia it was 50.2%; with OVCAR-8 ovarian, 76.7%. In addition, the growth with OVCAR-5 ovarian is 86.7%; with OVCAR-4 ovarian it was 73.6%; in the assay on SK-OV-3 ovarian it was 82.9%; in the assay with IGROV1 ovarian, 84%; in the assay on HS 578T breast, 70%; in the assay on NCI/ADR-RES ovarian, 80.6%.

As for `CS(=O)(=O)c1ccc(-c2nc3cc(Cl)ccc3n2CC(=O)N/N=C/c2ccc(Cl)cc2)cc1`, the growth in the assay with SK-MEL-2 melanoma is 44.3%; in the assay with EKVX NSCLC it was 72.1%; in the assay on SN12C renal, 69.3%; with UO-31 renal it was 77.8%; in the assay with TK-10 renal, 81.7%; with ACHN renal it was 61.5%. Further, the growth was 71.3% in the assay on CAKI-1 renal; 68.4% with A498 renal; 19.9% in the assay on CCRF-CEM leukemia; 12.6% in the assay on MOLT-4 leukemia; -17.2% (active) with RPMI-8226 leukemia; 43.6% with OVCAR-8 ovarian. Besides, the growth is 77.4% with OVCAR-5 ovarian; 60.1% in the assay on OVCAR-4 ovarian; 65.8% with SK-OV-3 ovarian; 55.6% in the assay on IGROV1 ovarian; 46.5% in the assay with OVCAR-3 ovarian; 19.2% in the assay with HS 578T breast. Besides, the growth in the assay on NCI/ADR-RES ovarian is 92.8%.

Regarding `COC(=O)c1ccc2oc(NC(=O)c3ccc(N4CCOCC4)c([N+](=O)[O-])c3)nc2c1`, the growth was 99.5% with SK-MEL-2 melanoma; 96.6% in the assay with EKVX NSCLC; 87.3% in the assay with SN12C renal; 75.4% in the assay on UO-31 renal; 115% with TK-10 renal; 94.1% in the assay with ACHN renal. Also, the growth in the assay with CAKI-1 renal is 85.9%; in the assay with A498 renal it was 98.5%; in the assay on CCRF-CEM leukemia it was 90.3%; in the assay with RPMI-8226 leukemia, 93.3%; in the assay on OVCAR-8 ovarian it was 99%; in the assay on OVCAR-5 ovarian it was 92.8%. The growth was 91% in the assay with OVCAR-4 ovarian; 89.8% with SK-OV-3 ovarian; 99.9% in the assay on IGROV1 ovarian; 107% with OVCAR-3 ovarian; 96.9% in the assay on HS 578T breast; 103% with NCI/ADR-RES ovarian.

`O=C(NCc1cn(Cc2cccc(Oc3ccccc3)c2)nn1)c1cccnc1NCc1ccc(Cl)cc1`: the growth in the assay on SK-MEL-2 melanoma is 13.9%; with EKVX NSCLC, 30.7%; in the assay with SN12C renal, 40.9%; in the assay on UO-31 renal, 30.5%; in the assay with TK-10 renal it was 62.2%; in the assay on ACHN renal, 41.9%. Also, the growth with CAKI-1 renal was 32.2%; in the assay on A498 renal, -4.32% (active); in the assay with MOLT-4 leukemia it was 14.6%; with SR leukemia it was 19.3%; with RPMI-8226 leukemia, -9.55% (active); with OVCAR-8 ovarian, 32.6%. Further, the growth was 51.5% with OVCAR-5 ovarian; 43.8% in the assay with OVCAR-4 ovarian; 21.4% in the assay with SK-OV-3 ovarian; 60.1% with IGROV1 ovarian; 2.33% (active) in the assay on OVCAR-3 ovarian; 23.8% in the assay with HS 578T breast. Besides, in the assay on NCI/ADR-RES ovarian, the growth is 0.306% (active).

For the compound `CCOC(=O)c1nnn(-c2ccccc2)c1C1=CN(C)CCC1`, the growth in the assay with SK-MEL-2 melanoma is 103%; with EKVX NSCLC, 99%; in the assay with SN12C renal it was 106%; in the assay on UO-31 renal it was 82%; in the assay on TK-10 renal it was 96.6%; in the assay on ACHN renal it was 100%. The growth was 97.8% with CAKI-1 renal; 101% in the assay with A498 renal; 97.3% in the assay on MOLT-4 leukemia; 88.8% in the assay with SR leukemia; 113% in the assay with RPMI-8226 leukemia; 102% with OVCAR-8 ovarian. Besides, the growth with OVCAR-5 ovarian is 99.9%; in the assay with OVCAR-4 ovarian it was 99.9%; with SK-OV-3 ovarian it was 97.2%; with IGROV1 ovarian, 104%; in the assay on OVCAR-3 ovarian, 100%; in the assay with HS 578T breast, 91.9%. In addition, the growth with NCI/ADR-RES ovarian was 102%.

Regarding `Clc1ccc2c(NCCCN3CCN(c4nc(N5CCOCC5)nc5ccccc45)CC3)ccnc2c1`, the growth in the assay on SK-MEL-2 melanoma is -5.64% (active); in the assay with EKVX NSCLC, 26.4%; in the assay on SN12C renal, 45.9%; in the assay with UO-31 renal, -85.9% (active); in the assay with TK-10 renal, -38% (active); with ACHN renal it was -29.1% (active). Further, the growth with CAKI-1 renal is 15.3%; with A498 renal, 71.2%; in the assay on CCRF-CEM leukemia, 4.4% (active); in the assay on RPMI-8226 leukemia, -39.5% (active); in the assay with OVCAR-8 ovarian it was 16.1%; with OVCAR-5 ovarian, 60.6%. Further, the growth in the assay on OVCAR-4 ovarian is 50.3%; with SK-OV-3 ovarian, 108%; in the assay on IGROV1 ovarian it was 50.4%; with OVCAR-3 ovarian, -40.8% (active); with HS 578T breast it was 17.2%; in the assay with NCI/ADR-RES ovarian, 25.1%.

Consider `O=C1/C(=C/c2ccccc2[N+](=O)[O-])COc2ccc(O)c(O)c21`, for which the growth was 3.35% (active) with SK-MEL-2 melanoma; 7.9% (active) with EKVX NSCLC; -29.1% (active) in the assay with SN12C renal; -67.8% (active) in the assay with UO-31 renal; 3.34% (active) in the assay on TK-10 renal; 3.22% (active) in the assay on ACHN renal. Also, the growth in the assay on CAKI-1 renal is 6.79% (active); in the assay on A498 renal it was 77.4%; in the assay on CCRF-CEM leukemia it was -2.4% (active); in the assay with MOLT-4 leukemia, -8.56% (active); in the assay on OVCAR-8 ovarian it was 10.3%; in the assay on OVCAR-5 ovarian, -33% (active). Further, the growth with OVCAR-4 ovarian was 2.9% (active); with SK-OV-3 ovarian, 40.8%; in the assay with IGROV1 ovarian, -6.14% (active); with OVCAR-3 ovarian it was -63.2% (active); in the assay with HS 578T breast, -0.42% (active); in the assay on NCI/ADR-RES ovarian it was 5.96% (active).

Values taken from PubChem BioAssay (NCI).
